# Inconclusive results are not listed. Activity calls are given as the source filed them. Unless noted, calls follow the shape of the dose curve; as a rule, active = well fitted curve in the direction sought with a large enough effect; inconclusive = small, poorly fitted or top-dose-only effect, or another doubt; inactive = no such curve, though single readings can be large; an effect the other way counts as inactive or inconclusive.
# Legend:
# [1] = High-throughput drug toxicity screening in the BPDCN cell line Gen2.2 (AID 1224824; call rule not given here;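 also: cells exposed to compounds for 48 h before reading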); conditions: Gen2.2 BPDCN cells; at 45.8 µM (top of the series) unless noted
# Summary of the method: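 Gen2.2 cells (500/well) in phenol red-free RPMI with 10% FBS were exposed to compounds for 48 h at 37 °C, 5% CO2. Viability was read by CellTiter-Glo luminescence and normalized to DMSO (100%) and 9.2 uM bortezomib (0%).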
# [2] = High-throughput drug toxicity screening in the BPDCN cell line Cal-1 (AID 1224825; call rule not given here); conditions: Cal-1 BPDCN cell viability, qHTS; at 45.8 µM (top of the series) unless noted
# Summary of the method: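 Viability of the BPDCN line Cal-1 is measured as ATP-based luminescence (CellTiter-Glo) following 48 h incubation with compounds. Percent activity uses DMSO-treated wells as 100% and 9.2 uM bortezomib as 0%.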
# [3] = qHTS assay for measurement of the activity of small molecule inhibitors on Zika virus induced Caspase-3 activity in human iPSC derived neural progenitor cells (hNPCs) (AID 1224857); also: % of control where 0% means no effect; nearly all actives have a fitted effect of over 65% in size
# Summary of the method: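 Values are percent inhibition of virus-induced caspase-3/7 signal, scaled between uninfected cells and ZIKV-infected cells. Infection used 2 FFU/cell for 6 h after 1 h compound exposure.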
# [4] = qHTS assay for measurement of the activity of small molecule inhibitors on Zika virus induced Caspase-3 activity in human astrocytoma cells (AID 1224859);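 also: plate controls were ZIKV-infected untreated cells for no effect and uninfected cells for full effect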
# Summary of the method: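 Compound added 1 h pre-infection; ZIKV 2 FFU/cell on SNB-19 cells, 6 h, 37 C/5% CO2. Caspase-Glo 3/7 luminescence; values as % inhibition of ZIKV-induced caspase activity.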
# [5] = qHTS Screen of the MIPE 4.0 Collection Against Ewings Sarcoma (RDES) (AID 1259252); also: nearly all actives have a fitted effect of over 35% in size; also: potency is read from the fitted curve at half-maximal effect
# Summary of the method: (§1)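 Here, cells in 5% FBS RPMI were exposed for two days (48 h) to compound dilutions added four hours after plating. ATP-based CellTiter-Glo luminescence measured viability, normalized to vehicle and no-cell blanks.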
# [6] = qHTS Screen of the MIPE 4.0 Collection Against Ewings Sarcoma (TC71) (AID 1259253); also: nearly all actives have a fitted effect of over 40% in size; also: potency is read from the fitted curve at half-maximal effect
# Summary of the method: as §1
# [7] = qHTS Screen of the MIPE 4.0 Collection Against Ewings Sarcoma (EW8) (AID 1259255); also: nearly all actives have a fitted effect of over 35% in size; also: potency is read from the fitted curve at half-maximal effect;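 as to viability: 100% = DMSO-treated cells and 0% = medium-only wells without cells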
# Summary of the method: as §1
# [8] = qHTS Screen of the MIPE 4.0 Collection Against Ewings Sarcoma (TC32) (AID 1259256); also: nearly all actives have a fitted effect of over 45% in size; also: potency is read from the fitted curve at half-maximal effect
# Summary of the method: as §1
# [9] = P-glycoprotein substrates identified in KB-3-1 adenocarcinoma cell line, qHTS therapeutic library screen (AID 1346986); also: nearly all actives have a fitted effect of over 60% in size;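 also: potency is read from the fitted curve at half-maximal effect; potency is for cytotoxicity meaning loss of cell viability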
# Summary of the method: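 72 h cell-killing screen, 500 cells/well, CellTiter-Glo luminescence. Paired lines KB-3-1/KB-8-5-11; P-gp dependence checked by tariquidar co-treatment and HEK-293 MDR-19 versus empty-vector cells.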
# [10] = P-glycoprotein substrates identified in KB-8-5-11 adenocarcinoma cell line, qHTS therapeutic library screen (AID 1346987); also: nearly all actives have a fitted effect of over 65% in size; also: potency is read from the fitted curve at half-maximal effect
# Summary of the method: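 Compounds are pinned in dose-response onto KB-8-5-11 cells (500 cells/well, colchicine-free medium) and left 72 h at 37 degree C. CellTiter-Glo luminescence then yields AC50 values.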
# [11] = qHTS profiling for inhibitors of Plasmodium falciparum (3D7) proliferation (AID 743322; call rule not given here;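 also: infected erythrocytes exposed to compound for 72 h before lysis; 100% = DMSO vehicle wells and 0% = 0.29 µM artemisinin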); conditions: P. falciparum 3D7 proliferation; at 28.7 µM (top of the series)
# Summary of the method: (§2)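 Parasite DNA was quantified by SYBR Green I fluorescence (ex 485, em 535 nm) after overnight lysis in saponin/Triton buffer at room temperature. Cultures at 0.3% parasitemia and 2.5% hematocrit were first exposed to compound for 72 h at 37 C; signals were normalised to artemisinin (0.29 uM) and vehicle wells.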
# [12] = qHTS profiling for inhibitors of Plasmodium falciparum (DD2) proliferation (AID 743323; call rule not given here); conditions: lower = more inhibition; at 28.7 µM (top of the series)
# Summary of the method: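 Parasite DNA quantified by SYBR Green fluorescence (ex 485, em 535 nm) after saponin/Triton lysis and overnight dark incubation. Cultures: 0.3% parasitemia, 2.5% hematocrit, 72 h, 37 C; data scaled between DMSO and 0.29 uM artemisinin.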
# [13] = qHTS profiling for inhibitors of Plasmodium falciparum (HB3) proliferation (AID 743324); conditions: Plasmodium falciparum HB3 blood-stage proliferation; at 28.7 µM (top of the series);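 also: 100% = DMSO vehicle wells and 0% = artemisinin-treated control wells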
# Summary of the method: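 SYBR Green fluorescence (485 ex/535 em) of lysed cultures, incubated overnight at room temperature in the dark, quantifies parasite DNA. Infected erythrocytes at 0.3% parasitemia and 2.5% hematocrit were exposed 72 h; values normalized to DMSO and 0.29 uM artemisinin controls.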
# [14] = qHTS profiling of the MIPE4 collection as inhibitors of Plasmodium falciparum (3D7) proliferation (AID 743344; call rule not given here;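 also: scaled between DMSO vehicle wells and 0.29 µM artemisinin as full inhibition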); conditions: P. falciparum 3D7 in erythrocytes, SYBR Green DNA fluorescence, 72 h; at 28.5 µM (top of the series) unless noted
# Summary of the method: as §2
# [15] = qHTS profiling of the MIPE4 collection as inhibitors of Plasmodium falciparum (DD2) proliferation (AID 743345; call rule not given here); conditions: P. falciparum Dd2 in erythrocytes, SYBR Green DNA, 72 h; at 28.5 µM (top of the series) unless noted
# Summary of the method: as §2
# [16] = qHTS profiling of the MIPE4 collection as inhibitors of Plasmodium falciparum (HB3) proliferation (AID 743347; call rule not given here;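 also: plate controls were DMSO vehicle wells for no effect and artemisinin wells for full effect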); conditions: P. falciparum HB3 in erythrocytes, SYBR Green DNA, 72 h; at 28.5 µM (top of the series) unless noted
# Summary of the method: as §2
# [17] = qHTS Assay for Identifying Gametocytocidal Compounds (AID 743244); also: potency is read from the fitted curve at half-maximal effect;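 as to max response: % is scaled to controls: 0 for no effect and ±100 for the full control effect; actives lower the fluorescent signal which means gametocytes are killed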; conditions: P. falciparum 3D7 stage III-V gametocytes, alamarBlue, 72 h; max response: stronger effect = lower value
# Summary of the method: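 Stage III–V gametocytes of P. falciparum 3D7 were seeded at 20,000 cells/well onto pre-dispensed compounds. After 72 h, 37 °C, 5% CO2, alamarBlue was added for another 24 h.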
# [18] = qHTS profiling of the MIPE4 collection as inhibitors of Plasmodium falciparum (DD2) proliferation (Rep 2) (AID 743346; call rule not given here); conditions: P. falciparum Dd2 in erythrocytes, SYBR Green DNA, 72 h; at 28.5 µM (top of the series) unless noted
# Summary of the method: as §2
Compound,"cell viability, % of control (lower = more cytotoxic) [1]",viability (% of control) [2],Potency [3],Potency [4],Potency [5],Potency [6],Potency [7],Potency [8],Potency [9],Potency [10],remaining parasite growth % (stronger effect = lower value) [11] [%],"activity, percent of control [12] [%]","remaining proliferation (% of control), lower = more inhibition [13] [%]","parasite growth, % of DMSO control [14]","parasite growth remaining, % of DMSO control (lower = more inhibition) [15]","growth, % of control [16]",max response [17],"parasite growth, % of control (lower = inhibition) [18]",Potency [17]
NC1=N[C@H]2[C@H](CS[C@H]2CCCCC(=O)O)N1,175% [at 23.2 µM],126% [at 23.2 µM],inactive,inactive,inactive,inactive,inactive,inactive,inactive,inactive,,,,,,,,,
O=C(O)CCCCC(CCSCc1ccccc1)SCc1ccccc1 (configuration not stated),54.3%,23.9%,inactive,inactive,inactive,inactive,inactive,inactive,inactive,inactive,84,84,70.4,76.2%,96.3%,63.9%,,,
CCCCCCCN(CC)CCCC(O)c1ccc(NS(C)(=O)=O)cc1 (configuration not stated),213%,81.4%,inactive,inactive,inactive,inactive,inactive,inactive,,inactive,,,,58.8%,83.7%,54%,-2.04% (inactive),72%,
COC(=O)C1C2CC3c4[nH]c5cc(OC)ccc5c4CCN3CC2CC(OC(=O)c2cc(OC)c(OC)c(OC)c2)C1OC (configuration not stated),120%,78.7%,inactive,inactive,2.64 µM (active),2.64 µM (active),2.96 µM (active),2.35 µM (active),,inactive,1.2,9.89,2.79,10.2%,39.3%,9.05%,,20%,42.9 µM (active)
Cn1c(Nc2ccc(C(F)(F)F)cc2)nc2cc(Oc3ccnc(-c4ncc(C(F)(F)F)[nH]4)c3)ccc21,9.63%,13.2%,inactive,inactive,14.8 µM (active),7.43 µM (active),5.26 µM (active),2.09 µM (active),,20.9 µM (active),-1.53,0.692,-0.79,7.02%,10.9%,8.58%,,19.4%,23.5 µM (active)
CCCCC(=O)O[C@]1(C(=O)CO)[C@@H](C)C[C@H]2[C@@H]3CCC4=CC(=O)C=C[C@]4(C)[C@@]3(F)[C@@H](O)C[C@@]21C,44%,51.8%,inactive,inactive,inactive,inactive,inactive,inactive,inactive,inactive,,,,13.5%,78.8%,22.8%,,54.9%,
Cc1coc2c1C(=O)C(=O)c1c-2ccc2c(C)cccc12,45.1%,93.8%,inactive,inactive,inactive,11.8 µM (active),inactive,inactive,inactive,inactive,,,,8.32%,,3.19%,,,
CC(C)N(CC[C@H](c1ccccc1)c1cc(CO)ccc1O)C(C)C,145%,101%,inactive,inactive,inactive,inactive,inactive,inactive,inactive,inactive,,,,,,103%,,,
O=C(O)C=Cc1ccc(Cn2ccnc2)cc1,243%,124%,inactive,inactive,inactive,inactive,inactive,inactive,inactive,inactive,,,,90.5%,100%,95.1%,,96.2%,
CCNC(=O)Nc1ccc(-c2nc3c(c(N4CCOC[C@H]4C)n2)CCN(C2COC2)C3)cc1,5.52%,19.9%,inactive,inactive,1.05 µM (active),0.935 µM (active),1.05 µM (active),0.935 µM (active),0.58 µM (active),1.84 µM (active),,,,24.6%,,71.6%,,49%,
NC(=O)c1ncn([C@@H]2O[C@H](CO)[C@@H](O)[C@@H]2O)c1N,191%,112%,inactive,inactive,inactive,inactive,inactive,inactive,,inactive,94.2,92.4,92.9,96.5%,,68.2%,,95.2%,
C[C@H](CCC(=O)O)[C@H]1CC[C@H]2[C@@H]3[C@H](O)C[C@@H]4C[C@H](O)CC[C@]4(C)[C@@H]3CC[C@]12C,114%,97.2%,inactive,inactive,inactive,inactive,inactive,inactive,,inactive,,,,,,,,,
O=C(O)C(=O)Nc1cccc(C2=NN=N[N]2)c1,222%,113%,inactive,inactive,inactive,inactive,inactive,inactive,,inactive,,,,,,,,,
COc1cc(C=CC(=O)CC(=O)C=Cc2ccc(O)c(OC)c2)ccc1O,5.74% [at 92.2 µM],5.08% [at 92.2 µM],inactive,inactive,7.62 µM (active),21.5 µM (active),6.05 µM (active),12.1 µM (active),,48.1 µM (active),-1.44,-0.402,0.164,4.86% [at 57.5 µM],7.94% [at 57.5 µM],2.99% [at 57.5 µM],,16.5% [at 57.5 µM],
